About 83,000 compounds went through this panel and 20% of them were active in at least one assay; those are over-represented in the sample as a whole.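 For each line, cells grew in 96-well plates with the test compound present at a single concentration for 48 hours.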 Activity calls are given as the source filed them. Rule for the calls: active = growth percent below 10; inactive = the rest.
Key:
Assay in all cases: NCI-60 one-dose screen, 48 h (100 = growth as untreated, 0 = no growth, -100 = all killed)
HCT-15 colon = conditions: 10 µM unless noted
HT29 colon = conditions: 10 µM unless noted
SNB-75 CNS = conditions: 10 µM
SNB-19 CNS = conditions: 10 µM unless noted
U251 CNS = conditions: 10 µM unless noted
PC-3 prostate = conditions: 10 µM unless noted
SK-MEL-5 melanoma = conditions: 10 µM unless noted
UACC-62 melanoma = conditions: 10 µM unless noted
LOX IMVI melanoma = conditions: 10 µM unless noted
SK-MEL-28 melanoma = conditions: 10 µM unless noted
SK-MEL-2 melanoma = conditions: 10 µM unless noted
EKVX NSCLC = conditions: 10 µM unless noted
SN12C renal = conditions: 10 µM unless noted
UO-31 renal = conditions: 10 µM unless noted
TK-10 renal = conditions: 10 µM unless noted
ACHN renal = conditions: 10 µM unless noted
CAKI-1 renal = conditions: 10 µM unless noted
A498 renal = conditions: 10 µM unless noted
CCRF-CEM leukemia = conditions: 10 µM unless noted
MOLT-4 leukemia = conditions: 10 µM unless noted

Measured: growth

CCCCCc1cc[n+](CC(=O)c2ccc([N+](=O)[O-])cc2)cc1
inactive: HCT-15 colon 94.4% | HT29 colon 21.5% | SNB-75 CNS 89.6% | SNB-19 CNS 87.9% | U251 CNS 48.4% | PC-3 prostate 59.5% | SK-MEL-5 melanoma 22% | UACC-62 melanoma 91.1% | LOX IMVI melanoma 45.9% | SK-MEL-28 melanoma 106% | SK-MEL-2 melanoma 49.3% | EKVX NSCLC 72.8% | SN12C renal 90.9% | UO-31 renal 72.1% | TK-10 renal 74.6% | ACHN renal 103% | CAKI-1 renal 113% | A498 renal 101% | CCRF-CEM leukemia 89.2% | MOLT-4 leukemia 100%

COc1cc(-c2ncn(/C=C\C(=O)OC(C)C)n2)cc(C(F)(F)F)c1
active: HCT-15 colon 3.97% | HT29 colon -14% | SNB-75 CNS -29.3% | U251 CNS 5.83% | SK-MEL-5 melanoma -38.4% | UACC-62 melanoma -10.9% | LOX IMVI melanoma -73% | SK-MEL-28 melanoma -18.3% | SK-MEL-2 melanoma -10% | UO-31 renal 3.53% | TK-10 renal -8.8% | A498 renal -53.8% | MOLT-4 leukemia 2.48%
inactive: SNB-19 CNS 11.8% | PC-3 prostate 18.2% | EKVX NSCLC 43.6% | SN12C renal 12.9% | ACHN renal 11.5% | CAKI-1 renal 14.3% | CCRF-CEM leukemia 11.5%

COc1ccncc1S(=O)(=O)NC(=O)Nc1ccc(Cl)c(Cl)c1
inactive: HCT-15 colon 101% | HT29 colon 102% | SNB-75 CNS 78.3% | SNB-19 CNS 96.8% | U251 CNS 94.9% | PC-3 prostate 91.9% | SK-MEL-5 melanoma 120% | UACC-62 melanoma 66.7% | SK-MEL-28 melanoma 120% | SK-MEL-2 melanoma 92.9% | EKVX NSCLC 84.7% | SN12C renal 94.5% | UO-31 renal 66.7% | TK-10 renal 113% | ACHN renal 85.2% | CAKI-1 renal 84.4% | A498 renal 96.3% | CCRF-CEM leukemia 81.7% | MOLT-4 leukemia 83.5%

COc1cc(C2NN=C3c4ccccc4CCC32)cc(OC)c1OC (stereo not given)
inactive: HCT-15 colon 72.4% | HT29 colon 105% | SNB-75 CNS 59.8% | SNB-19 CNS 79.3% | U251 CNS 94.7% | PC-3 prostate 75.2% | SK-MEL-5 melanoma 72.2% | UACC-62 melanoma 69.8% | LOX IMVI melanoma 82.4% | SK-MEL-28 melanoma 101% | SK-MEL-2 melanoma 76.9% | EKVX NSCLC 72.6% | SN12C renal 77.7% | UO-31 renal 41.4% | TK-10 renal 94.1% | ACHN renal 80.3% | CAKI-1 renal 65% | A498 renal 89.6% | MOLT-4 leukemia 60.5%
active: CCRF-CEM leukemia 1.98%

Cc1nn(-c2ccc(Cl)cc2)c2ncnc(N/N=C/c3cccc([N+](=O)[O-])c3)c12
inactive: HCT-15 colon 100% | HT29 colon 90.7% | SNB-75 CNS 99.2% | SNB-19 CNS 96.4% | U251 CNS 82.3% | PC-3 prostate 39% | SK-MEL-5 melanoma 105% | UACC-62 melanoma 109% | SK-MEL-28 melanoma 105% | SK-MEL-2 melanoma 99% | EKVX NSCLC 84% | SN12C renal 101% | UO-31 renal 72.3% | TK-10 renal 93.3% | ACHN renal 108% | CAKI-1 renal 76.4% | A498 renal 85.5% | CCRF-CEM leukemia 20.5% | MOLT-4 leukemia 15.4%

CCCN=C1NC(=O)/C(=C/c2nc(-c3ccc(OC)cc3)n3ccccc23)S1
inactive: HCT-15 colon 84.8% | HT29 colon 99.3% | SNB-75 CNS 96.5% | SNB-19 CNS 80.8% | U251 CNS 52.9% | PC-3 prostate 85.9% | SK-MEL-5 melanoma 64.9% | UACC-62 melanoma 93.1% | LOX IMVI melanoma 52.7% | SK-MEL-28 melanoma 111% | SK-MEL-2 melanoma 95.2% | EKVX NSCLC 115% | SN12C renal 83.8% | UO-31 renal 91.8% | TK-10 renal 91.1% | ACHN renal 62.7% | CAKI-1 renal 123% | A498 renal 103% | CCRF-CEM leukemia 84.9% | MOLT-4 leukemia 76.5%

O=c1[nH]c(Nc2ccc(S(=O)(=O)O)cc2)nc2nc(Nc3ccc(NC(=S)Nc4ccccc4)cc3)nc(-c3ccc(O)cc3O)c12
inactive: HCT-15 colon 105% | HT29 colon 125% | SNB-75 CNS 96.3% | SNB-19 CNS 91.1% | U251 CNS 101% | PC-3 prostate 108% | SK-MEL-5 melanoma 114% | UACC-62 melanoma 91.5% | LOX IMVI melanoma 96.2% | SK-MEL-28 melanoma 112% | SK-MEL-2 melanoma 101% | EKVX NSCLC 110% | SN12C renal 98.5% | UO-31 renal 73.9% | TK-10 renal 156% | ACHN renal 100% | CAKI-1 renal 134% | A498 renal 111% | CCRF-CEM leukemia 94.5% | MOLT-4 leukemia 91.4%

COc1ccc(Nc2nn3c(C)cc(C)nc3c2C(=O)Nc2ccc(C)cc2)c(OC)c1
inactive: HCT-15 colon 101% | HT29 colon 101% | SNB-19 CNS 101% | U251 CNS 94.8% | PC-3 prostate 98.8% | SK-MEL-5 melanoma 103% | UACC-62 melanoma 93% | LOX IMVI melanoma 109% | SK-MEL-28 melanoma 94.4% | SK-MEL-2 melanoma 92.7% | EKVX NSCLC 103% | SN12C renal 98.4% | UO-31 renal 82% | TK-10 renal 107% | ACHN renal 101% | CAKI-1 renal 95.7% | A498 renal 117% | CCRF-CEM leukemia 106% | MOLT-4 leukemia 107%

Clc1ccc2c(NC3CCC(NC4CCCCC4)CC3)ccnc2c1 (stereo not given)
inactive: HCT-15 colon 29.6% | SNB-75 CNS 79.6% | SNB-19 CNS 81.9% | U251 CNS 35.8% | PC-3 prostate 59.2% | SK-MEL-5 melanoma 18.6% | LOX IMVI melanoma 35.6% | SK-MEL-2 melanoma 55.2% | EKVX NSCLC 68.1% | SN12C renal 74.1% | UO-31 renal 56.2% | TK-10 renal 48.8% | ACHN renal 58.2% | CAKI-1 renal 47.9% | A498 renal 62.5% | CCRF-CEM leukemia 70.2% | MOLT-4 leukemia 56.9%
active: HT29 colon 7.7% | UACC-62 melanoma -31.3% | SK-MEL-28 melanoma -10.5%

CCN(CC)c1ccc(N=O)cc1
active: HCT-15 colon 3.87% | HT29 colon -3.9% | ACHN renal 6.07% | CAKI-1 renal -13.4%
inactive: SNB-19 CNS 93.1% | U251 CNS 42.9% | PC-3 prostate 44.6% | SK-MEL-5 melanoma 87.2% | UACC-62 melanoma 73.4% | LOX IMVI melanoma 15% | SK-MEL-28 melanoma 88.3% | SK-MEL-2 melanoma 90.8% | EKVX NSCLC 91.1% | SN12C renal 56.3% | UO-31 renal 26% | TK-10 renal 47.3% | A498 renal 100% | CCRF-CEM leukemia 21.4% | MOLT-4 leukemia 44.9%

COc1ccc(-n2c(=O)sc3c(Cl)nc(C)nc32)c(OC)c1
inactive: HCT-15 colon 61.3% | HT29 colon 74.1% | SNB-19 CNS 49.6% | U251 CNS 51.6% | PC-3 prostate 85.2% | SK-MEL-5 melanoma 98.1% | UACC-62 melanoma 78.4% | LOX IMVI melanoma 29.1% | SK-MEL-28 melanoma 83.3% | SK-MEL-2 melanoma 99.4% | EKVX NSCLC 75.9% | SN12C renal 81% | TK-10 renal 115% | ACHN renal 95.6% | A498 renal 91.1% | CCRF-CEM leukemia 55.9% | MOLT-4 leukemia 78.2%
active: UO-31 renal -23.2% | CAKI-1 renal -58.1%

COc1ccc(C2NN=C3c4ccccc4CCC32)cc1 (stereo not given)
inactive: HCT-15 colon 40% | HT29 colon 44.5% | SNB-75 CNS 48.3% | SNB-19 CNS 76.5% | U251 CNS 80.4% | PC-3 prostate 66.6% | SK-MEL-5 melanoma 15.2% | UACC-62 melanoma 49.9% | LOX IMVI melanoma 72.5% | SK-MEL-28 melanoma 76% | SK-MEL-2 melanoma 78.1% | EKVX NSCLC 64.3% | SN12C renal 84.4% | UO-31 renal 54.1% | TK-10 renal 76.4% | ACHN renal 93.4% | CAKI-1 renal 21.9% | A498 renal 58.2% | CCRF-CEM leukemia 13.4% | MOLT-4 leukemia 16.8%

O=C1/C(=C/c2ccc(Cl)cc2)CN(C(=O)CCN2CCC(=NO)CC2)C/C1=C\c1ccc(Cl)cc1
active: HCT-15 colon -90.9% | HT29 colon -71.8% | SNB-19 CNS -93.2% | U251 CNS -91.1% | PC-3 prostate -55.2% | SK-MEL-5 melanoma -84.8% | UACC-62 melanoma -75.4% | LOX IMVI melanoma -92.7% | SK-MEL-28 melanoma -89.7% | SK-MEL-2 melanoma -68.4% | EKVX NSCLC -46.5% | SN12C renal -75.2% | UO-31 renal -92.5% | TK-10 renal -74.7% | ACHN renal -61.5% | CAKI-1 renal -73.9% | A498 renal -59.8% | CCRF-CEM leukemia -23.3% | MOLT-4 leukemia -12.4%

Cc1c(C(N)=O)sc2c1c(=O)n(Cc1ccccc1)c1nnc(Nc3ccccc3)n21
inactive: HCT-15 colon 96.1% | HT29 colon 94.3% | SNB-19 CNS 101% | U251 CNS 97.2% | PC-3 prostate 96.9% | SK-MEL-5 melanoma 105% | UACC-62 melanoma 92.5% | LOX IMVI melanoma 93.5% | SK-MEL-28 melanoma 109% | SK-MEL-2 melanoma 103% | EKVX NSCLC 94.1% | SN12C renal 99.2% | UO-31 renal 67.9% | TK-10 renal 113% | ACHN renal 96.4% | CAKI-1 renal 82% | A498 renal 110%

O=C(/C=C\c1cccc([N+](=O)[O-])c1)/C=C/c1cccc([N+](=O)[O-])c1
inactive: HCT-15 colon 73.5% | SNB-75 CNS 94.3% | SNB-19 CNS 94.5% | U251 CNS 22.6% | PC-3 prostate 82.1% | SK-MEL-5 melanoma 100% | UACC-62 melanoma 78.1% | SK-MEL-28 melanoma 102% | EKVX NSCLC 107% | SN12C renal 98.1% | UO-31 renal 71.1% | TK-10 renal 89.9% | ACHN renal 89.6% | CAKI-1 renal 94.2% | A498 renal 90.4% | CCRF-CEM leukemia 74.4% | MOLT-4 leukemia 94.3%
active: HT29 colon 9.81% | LOX IMVI melanoma -89.7% | SK-MEL-2 melanoma -38.1%

c1ccc(-c2cn(-c3ccccc3)c(-c3ccccc3)n2)cc1
inactive: HCT-15 colon 60.9% | HT29 colon 70.5% | SNB-75 CNS 81.3% | SNB-19 CNS 85.6% | U251 CNS 56.4% | PC-3 prostate 59.5% | SK-MEL-5 melanoma 108% | UACC-62 melanoma 76.9% | SK-MEL-28 melanoma 98.9% | SK-MEL-2 melanoma 81.7% | EKVX NSCLC 89.1% | SN12C renal 97.7% | UO-31 renal 41.4% | TK-10 renal 81.8% | ACHN renal 91.1% | CAKI-1 renal 98.4% | A498 renal 94.5%
active: CCRF-CEM leukemia -25.8% | MOLT-4 leukemia -13.3%
